{
  "source": "the supplement of paper PMC8728848",
  "binders": {"B1": {"name": "4F2hc (Homo sapiens), P08195 (protein)", "chain": "WWHTGALYRIGDLQAFQGHGAGNLAGLKGRLDYLSSLKVKGLVLGPIHKNQKDDVAQTDLLQIDPNFGSKEDFDSLLQSAKKKSIRVILDLTPNYRGENSWFSTQVDTVATKVKDALEFWLQAGVDGFQVRDIENLKDASSFLAEWQNITKGFSEDRLLIAGTNSSDLQQILSLLESNKDLLLTSSYLSDSGSTGEHTKSLVTQYLNATGNRWCSWSLSQARLLTSFLPAQLLRLYQLMLFTLPGTPVFSYGDEIGLDAAALPGQPMEAPVMLWDESSFPDIPGAVSANMTVKGQSEDPGSLLSLFRRLSDQRSKERSLLHGDFHAFSAGPGLFSYIRHWDQNERFLVVLNFGDVGLSAGLQASDLPASASLPAKADLLLSTQPGREEGSPLELERLKLEPHEGLLLRFPYAA"}},
  "assay_in_all_cases": "glycan array binding signal (z-score within array); higher = stronger binding",
  "conditions_in_all_cases": "glycan notation: IUPAC condensed, linker removed",
  "key": {"[1]": {"target": "Fuc(a1-2)Gal(b1-4)GlcNAc(b1-2)Man(a1-3)[Fuc(a1-2)Gal(b1-4)GlcNAc(b1-2)Man(a1-6)]Man(b1-4)GlcNAc(b1-4)GlcNAc", "in_short": "(§1)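 Glycan array data were curated from 3228 arrays in the Consortium for Functional Glycomics database and kept only where the protein sequence was available. Glycan names were converted to IUPAC-condensed notation, and columns mapping to the same glycan were averaged. The binding signal is a within-array Z-score, averaged across arrays of the same protein sequence at different concentrations or buffers and across linkers. Negative Z-scores can be read as non-binding.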"}, "[2]": {"target": "Fuc(a1-2)Gal6S(b1-4)Glc6S", "in_short": "as §1"}, "[3]": {"target": "Fuc(a1-2)Gal6S(b1-4)GlcNAc", "in_short": "as §1"}, "[4]": {"target": "Fuc(a1-2)[GalNAc(a1-3)]Gal(b1-4)Glc", "in_short": "as §1"}, "[5]": {"target": "Fuc(a1-3)[Gal(b1-4)]GlcNAc6S", "in_short": "as §1"}, "[6]": {"target": "Gal(a1-3)[Gal(a1-4)]Gal(b1-4)GlcNAc", "in_short": "as §1"}, "Gal(a1-4)GlcNAc": {"target": "Gal(a1-4)GlcNAc", "in_short": "as §1"}, "[7]": {"target": "Gal(b1-3)GalNAc(a1-3)[Fuc(a1-2)]Gal(b1-4)GlcNAc", "in_short": "as §1"}, "[8]": {"target": "Gal(b1-3)GlcNAc(b1-2)Man(a1-3)[Gal(b1-3)GlcNAc(b1-2)Man(a1-6)]Man(b1-4)GlcNAc(b1-4)GlcNAc", "in_short": "as §1"}, "Gal(b1-4)GlcNAc": {"target": "Gal(b1-4)GlcNAc", "in_short": "as §1"}, "Gal3S(b1-3)GlcNAc": {"target": "Gal3S(b1-3)GlcNAc", "in_short": "as §1"}, "Gal3S4S(b1-4)GlcNAc": {"target": "Gal3S4S(b1-4)GlcNAc", "in_short": "as §1"}, "GalNAc(b1-3)Gal": {"target": "GalNAc(b1-3)Gal", "in_short": "as §1"}, "[9]": {"target": "GlcNAc(a1-4)Gal(b1-4)GalNAc", "in_short": "as §1"}, "[10]": {"target": "GlcNAc(b1-4)[GlcNAc(b1-6)]GalNAc", "in_short": "as §1"}, "[11]": {"target": "GlcNAc(b1-6)Gal(b1-4)GlcNAc", "in_short": "as §1"}, "GlcNAc3Prop(b1-4)GlcNAc": {"target": "GlcNAc3Prop(b1-4)GlcNAc", "in_short": "as §1"}, "[12]": {"target": "GlcNAc6S(b1-3)Gal(b1-4)GlcNAc", "in_short": "as §1"}, "Kdn(a2-6)Gal(b1-4)GlcNAc": {"target": "Kdn(a2-6)Gal(b1-4)GlcNAc", "in_short": "as §1"}, "[13]": {"target": "Neu5Ac(a2-3)Gal(b1-3)[Fuc(a1-4)]GlcNAc", "in_short": "as §1"}, "[14]": {"target": "Neu5Ac(a2-3)Gal(b1-4)GlcNAc(b1-2)Man(a1-3)[Neu5Ac(a2-6)Gal(b1-4)GlcNAc(b1-2)Man(a1-6)]Man(b1-4)GlcNAc(b1-4)GlcNAc", "in_short": "as §1"}, "[15]": {"target": "Neu5Ac(a2-3)Gal(b1-4)GlcNAc(b1-3)GalNAc", "in_short": "as §1"}, "[16]": {"target": "Neu5Ac(a2-3)Gal(b1-4)[Fuc(a1-3)]GlcNAc(b1-6)[Neu5Ac(a2-3)Gal(b1-3)]GalNAc", "in_short": "as §1"}, "[17]": {"target": "Neu5Ac(a2-3)[GalNAc(b1-4)]Gal(b1-4)GlcNAc", "in_short": "as §1"}, "[18]": {"target": "Neu5Ac(a2-6)Gal(b1-4)GlcNAc(b1-2)Man(a1-3)[GlcNAc(b1-2)Man(a1-6)]Man(b1-4)GlcNAc(b1-4)GlcNAc", "in_short": "as §1"}, "[19]": {"target": "Neu5Ac(a2-6)Gal(b1-4)GlcNAc(b1-2)Man(a1-6)[Man(a1-3)]Man(b1-4)GlcNAc(b1-4)GlcNAc", "in_short": "as §1"}, "[20]": {"target": "Neu5Ac(a2-8)Neu5Ac(a2-8)Neu5Ac", "in_short": "as §1"}},
  "note": "Only a selection was taken, and the strongest signals are over-represented in it overall.",
  "data": [
    {"binder": "B1", "values": [
      {"measurement": "glycan array binding signal (z-score)", "setting": "[1]", "result": -0.399},
      {"measurement": "glycan array binding signal (z-score)", "setting": "[2]", "result": -0.953},
      {"measurement": "glycan array binding signal (z-score)", "setting": "[3]", "result": -1.01},
      {"measurement": "glycan array binding signal (z-score)", "setting": "[4]", "result": 6.38},
      {"measurement": "glycan array binding signal (z-score)", "setting": "[5]", "result": 2.68},
      {"measurement": "glycan array binding signal (z-score)", "setting": "[6]", "result": -0.32},
      {"measurement": "glycan array binding signal (z-score)", "setting": "Gal(a1-4)GlcNAc", "result": -0.668},
      {"measurement": "glycan array binding signal (z-score)", "setting": "[7]", "result": -0.507},
      {"measurement": "glycan array binding signal (z-score)", "setting": "[8]", "result": 3.66},
      {"measurement": "glycan array binding signal (z-score)", "setting": "Gal(b1-4)GlcNAc", "result": -0.318},
      {"measurement": "glycan array binding signal (z-score)", "setting": "Gal3S(b1-3)GlcNAc", "result": 0.65},
      {"measurement": "glycan array binding signal (z-score)", "setting": "Gal3S4S(b1-4)GlcNAc", "result": 3.95},
      {"measurement": "glycan array binding signal (z-score)", "setting": "GalNAc(b1-3)Gal", "result": -0.631},
      {"measurement": "glycan array binding signal (z-score)", "setting": "[9]", "result": -1.21},
      {"measurement": "glycan array binding signal (z-score)", "setting": "[10]", "result": 0.848},
      {"measurement": "glycan array binding signal (z-score)", "setting": "[11]", "result": 0.103},
      {"measurement": "glycan array binding signal (z-score)", "setting": "GlcNAc3Prop(b1-4)GlcNAc", "result": 0.691},
      {"measurement": "glycan array binding signal (z-score)", "setting": "[12]", "result": -1.04},
      {"measurement": "glycan array binding signal (z-score)", "setting": "Kdn(a2-6)Gal(b1-4)GlcNAc", "result": 0.863},
      {"measurement": "glycan array binding signal (z-score)", "setting": "[13]", "result": 1.08},
      {"measurement": "glycan array binding signal (z-score)", "setting": "[14]", "result": -0.878},
      {"measurement": "glycan array binding signal (z-score)", "setting": "[15]", "result": -0.993},
      {"measurement": "glycan array binding signal (z-score)", "setting": "[16]", "result": 3.35},
      {"measurement": "glycan array binding signal (z-score)", "setting": "[17]", "result": -0.5},
      {"measurement": "glycan array binding signal (z-score)", "setting": "[18]", "result": -0.141},
      {"measurement": "glycan array binding signal (z-score)", "setting": "[19]", "result": 5.26},
      {"measurement": "glycan array binding signal (z-score)", "setting": "[20]", "result": -0.566}
    ]}
  ]
}
